Source: PubChem (Sanford-Burnham Center for Chemical Genomics)
CYP2C19 inhib: blockers of cytochrome P450 2C19 activity – biochemical, luminescence, ADME assay, primary screen. P33261. CYP2C19 Supersomes, luciferin-H EGE luminescence, 30 min. inhibition, % at 5 µM. actives 21% (n = 96,000). AID 778, 2007;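 active means CYP2C19 inhibition above a set limit at 5 µM in the primary screen, cut at about 50% in these data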;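 further: plate controls were negative control wells for no effect and 2.5 mM tranylcypromine positive control for full effect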
CYP2C19 activ: human CYP2C19 activators, primary screen, biochemical, luminescence; Cytochrome P450 2C19 (Homo sapiens), P33261; recombinant CYP2C19, luciferin-H EGE luminescence; stronger effect = higher value; 0 = fully inhibited enzyme, 1 = untreated enzyme; activation factor at 5 µM; 96,000 tested, under 10 active; AID 1025, 2008;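 active means activation factor of at least 2 at 5 µM in the primary screen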;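 further: 0 = wells with 2.5 mM tranylcypromine and 1 = vehicle-only wells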
CYP2C9 activ: human CYP2C9 activators, primary screen, biochemical, luminescence; Cytochrome P450 2C9 (Homo sapiens), P11712; recombinant CYP2C9, luciferin-H conversion; stronger effect = higher value; factor 1 = untreated enzyme, 0 = blocked; activation factor at 5 µM; actives 1.4% (n = 96,000); AID 1024, 2008;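 active means activation factor of 2 or more for CYP2C9 at a 5 µM dose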;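 further: 0 = sulfaphenazole-blocked wells and 1 = vehicle-only wells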
Target sequence (P11712 whole entry, looked up): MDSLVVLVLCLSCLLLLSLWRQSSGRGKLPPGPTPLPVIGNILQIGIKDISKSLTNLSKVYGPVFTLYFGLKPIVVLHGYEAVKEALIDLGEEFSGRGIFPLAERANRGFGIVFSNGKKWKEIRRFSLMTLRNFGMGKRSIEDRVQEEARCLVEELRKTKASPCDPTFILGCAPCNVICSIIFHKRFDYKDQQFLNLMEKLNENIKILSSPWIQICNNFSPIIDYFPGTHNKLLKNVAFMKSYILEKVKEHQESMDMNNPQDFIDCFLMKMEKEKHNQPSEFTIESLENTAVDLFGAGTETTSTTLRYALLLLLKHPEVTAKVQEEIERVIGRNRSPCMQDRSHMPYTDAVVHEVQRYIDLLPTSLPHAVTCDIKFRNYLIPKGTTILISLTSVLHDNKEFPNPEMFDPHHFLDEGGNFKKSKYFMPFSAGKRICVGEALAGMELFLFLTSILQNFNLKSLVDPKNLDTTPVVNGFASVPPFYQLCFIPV
CYP2C9 inhib: blockers of cytochrome P450 2C9 activity – biochemical, luminescence, ADME assay, primary screen; P11712; CYP2C9 Supersomes, luciferin-H conversion; inhibition, % at 5 µM; actives 20% (n = 96,000); AID 777, 2007;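 active means blocking of liver enzyme CYP2C9 beyond about 50% at 5 µM, limit read from the data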
Starred values were filed as active, the others as inactive. Most compounds without a hit are left out; they make up all but 31% or so of the library.

SMILES	CYP2C19 inhib	CYP2C19 activ	CYP2C9 activ	CYP2C9 inhib
O=c1oc2cc(O)ccc2c2ccccc12	21.8	0.8	2.2*	-121.9
CCN1C(=O)c2cccc3c(NS(=O)(=O)c4ccc(NC(C)=O)cc4)ccc1c23	99.2*	0	0.1	85.6*
CCC(=O)n1nc(-c2ccco2)nc1N	11.4	0.9	0.9	7.9
CC(NC(=O)CSc1nc(=O)cc(N)n1CCc1ccccc1)c1ccccc1 (stereo not given)	27.0	0.7	0.8	17.0
COc1ccc(OC(=O)Nc2ccccc2)cc1	78.3*	0.2	0.3	66.9*
COc1ccc(CNC(=O)Cn2nc(Cc3cccnc3)c3ccccc3c2=O)cc1	43.8	0.6	0.2	75.8*
CC1CCCN(C(c2cccs2)c2nnnn2Cc2ccccc2)C1 (stereo not given)	85.8*	0.1	0.7	26.9
O=C(c1ccc(Cl)cc1)C1CCN(C(=O)NC2CCCCC2)CC1	92.9*	0.1	0.2	84.7*
O=C(O)C1CCC(N2C(=O)C3CCCCC3C2=O)CC1 (stereo not given)	7.0	0.9	1.1	-9.0
O=C(COC(=O)C1c2ccccc2Oc2ccccc21)Nc1ccc2c(c1)OCO2	18.6	0.8	0.4	58.1*
Cc1ccc(NC(=O)CN2CCCCCC2)c(Br)c1	80.3*	0.2	0.9	13.8
COc1ccnc(Oc2ccc(F)cc2)c1C(=O)N/C=N/OCc1ccc(F)cc1	64.1*	0.4	0.7	28.2
CCS(=O)(=O)N1CCN(C(=O)c2cccc(OC)c2)CC1	29.0	0.7	1	-3.0
CCOC(=O)C1CCCN(CCC(C)c2ccccc2)C1 (stereo not given)	58.5*	0.4	0.9	10.5
Cc1nc2sc(C(c3ccc(Cl)cc3)N3CC(C)OC(C)C3)c(O)n2n1 (stereo not given)	20.3	0.8	1	-4.2
CC1CN=C(c2cccn2Cc2ccc(F)cc2Cl)O1 (stereo not given)	42.1	0.6	1	2.4
CCN(CC)c1ccc(C(=O)Nc2cccc(F)c2)cc1	64.2*	0.4	0.9	6.6
COc1ccc(Nc2nnc(SCC(=O)c3cc(C)n(CC4CCCO4)c3C)s2)cc1 (stereo not given)	72.4*	0.3	0.4	58.6*
Cc1ccc(N(CN2C(=O)C3CC=CCC3C2=O)C(=O)c2ccco2)cc1Cl (stereo not given)	45.4	0.5	0.4	60.7*
O=C(CSCC(=O)N1CCCCC1)OCC(=O)c1c[nH]c2ccccc12	69.1*	0.3	1.7	-74.8
O=S1(=O)CC(O)C(NCc2cccnc2)C1 (stereo not given)	5.7	0.9	0.7	31.5
CCC(C)(C)n1c(=O)[nH]c2c(c1=O)CCC2	14.8	0.9	1	0.8
Cc1cc(C)cc(COn2ccnc2)c1	68.7*	0.3	0.5	45.9
COc1ccc(CNCCC(c2ccccc2)c2ccc3c(c2)OCO3)cc1 (stereo not given)	78.9*	0.2	0.9	5.6
O=C(CSc1nnc(-c2c[nH]c3ccccc23)o1)N1CCCCC1	41.0	0.6	0.9	6.8
SMILES	CYP2C19 inhib	CYP2C19 activ	CYP2C9 activ	CYP2C9 inhib
Cc1noc(/C=C/c2ccco2)c1S(=O)(=O)N1CCC(C(=O)N2c3ccccc3CC2C)CC1 (stereo not given)	33.9	0.7	0.3	69.9*
COC(=O)c1ccc(C2C(Oc3ccccc3)C(=O)N2CCc2ccc(OC)c(OC)c2)cc1 (stereo not given)	0.0	1	1	1.0
Clc1ccc(CNc2nc(N3CCOCC3)nc(N3CCOCC3)n2)cc1	77.1*	0.2	0.2	75.4*
CC(SCc1ccccc1)C(=O)NN=C1CCN(C)CC1 (stereo not given)	10.6	0.9	1.1	-9.3
O=C(Oc1c(Cl)cc(Cl)c2cccnc12)N1CCCCC1	64.5*	0.4	0.5	54.2*
CC(NC(=O)Nc1cccnc1)(C(F)(F)F)C(F)(F)F	-15.5	1.2	1.1	-12.9
Cc1ccc(N(C(=O)Cn2nnc(-c3cccs3)n2)C(C(=O)NC2CCCC2)c2ccncc2)cc1 (stereo not given)	46.5	0.5	0.5	53.5*
Cc1c(Br)cc(C(=O)NC2CCCCC2)c(C)c1C	-7.9	1.1	1.4	-36.2
CC1CC(C)CN(C(=O)CSCC(=O)Nc2nc(-c3cccs3)cs2)C1 (stereo not given)	40.3	0.6	0.2	84.2*
